Binding signal data for 13 sequences are collected here from PMC8384837, “Expanding the binding specificity for RNA recognition by a PUF domain”.

Common to all, as to assay: yeast three-hybrid, YBZ-1, SC-Leu-His + 0.5 mM 3-AT, 4 days
Common to all, as to details: tags: N-Gal4 AD-HA kept; label: inside an RPR1-promoter hybrid RNA with tandem MS2 sites; ssRNA

In one assay the target is PUM1 PUF domain R4-KGY (Homo sapiens, UniProt Q14671 828-1176, N971K;H972G;Q975Y). The method, boiled down:
(§1)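 Pumilio-1 PUF domain libraries, randomized at the three base-contacting residues of each repeat, were co-expressed with matching RNA elements from a centromeric plasmid in strain YBZ-1, which carries a LexA–MS2 coat fusion and a HIS3 reporter. Transformants grew for four days on SC-Leu (input) or on SC-Leu-His + 0.5 mM 3-AT (selection), and the repeat regions were PCR-amplified and Illumina-sequenced. The interaction score is the log change in variant frequency from input to selection. That logarithm is base 2, with a pseudocount of 1 where a variant was absent.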

The target in a further assay is PUM1 PUF domain R5-GRK (Homo sapiens, UniProt Q14671 828-1176, C1007G;Q1011K). The method, boiled down:
as §1

Another assay addresses PUM1 PUF domain R4-WGA (Homo sapiens, UniProt Q14671 828-1176, N971W;H972G;Q975A). The essentials: as §1
The target of the next assay is PUM1 PUF domain R8-RFE (Homo sapiens, UniProt Q14671 828-1176, N1122R;Y1123F;Q1126E). The essentials:
as §1

The target in a further assay is PUM1 PUF domain R8-NWE (Homo sapiens, UniProt Q14671 828-1176, Y1123W;Q1126E). The essentials: as §1
PUM1 PUF domain R8-NWE, sequence (Q14671 828-1176 Y1123W/Q1126E): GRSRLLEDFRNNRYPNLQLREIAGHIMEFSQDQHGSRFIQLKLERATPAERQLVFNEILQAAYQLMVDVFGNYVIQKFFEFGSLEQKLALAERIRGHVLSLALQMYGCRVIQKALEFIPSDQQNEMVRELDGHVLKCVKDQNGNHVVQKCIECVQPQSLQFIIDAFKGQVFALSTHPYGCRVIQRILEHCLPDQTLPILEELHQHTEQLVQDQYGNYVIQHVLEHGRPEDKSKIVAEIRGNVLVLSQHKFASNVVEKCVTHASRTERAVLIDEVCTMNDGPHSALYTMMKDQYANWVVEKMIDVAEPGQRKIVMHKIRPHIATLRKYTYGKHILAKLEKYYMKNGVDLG
In another assay the target is PUM1 PUF domain R4-VRT (Homo sapiens, UniProt Q14671 828-1176, N971V;H972R;Q975T). The essentials:
as §1

The next assay deals with PUM1 PUF domain R3-VRV (Homo sapiens, UniProt Q14671 828-1176, C935V;Q939V). The essentials: as §1
PUM1 PUF domain R3-VRV, sequence (Q14671 828-1176 C935V/Q939V): as the sequence (Q14671 828-1176 Y1123W/Q1126E) above, with C108V, Q112V, W296Y, E299Q counted along it
In a further assay the target is PUM1 PUF domain R4-SQR (Homo sapiens, UniProt Q14671 828-1176, N971S;H972Q;Q975R). The essentials: as §1
PUM1 PUF domain R4-SQR, sequence (Q14671 828-1176 N971S/H972Q/Q975R): as the sequence (Q14671 828-1176 Y1123W/Q1126E) above, with N144S, H145Q, Q148R, W296Y, E299Q counted along it
In a further assay the target is PUM1 PUF domain R8-RYF (Homo sapiens, UniProt Q14671 828-1176, N1122R;Q1126F). The essentials:
as §1

For another assay, the target named is PUM1 PUF domain R7-RSL (Homo sapiens, UniProt Q14671 828-1176, S1079R;N1080S;E1083L). The essentials:
as §1

A further assay has as its target PUM1 PUF domain R1-KTE (Homo sapiens, UniProt Q14671 828-1176, S863K;R864T;Q867E). The essentials: as §1
The next assay deals with PUM1 PUF domain R1-SGE (Homo sapiens, UniProt Q14671 828-1176, R864G;Q867E). The essentials: as §1
PUM1 PUF domain R1-SGE, sequence (Q14671 828-1176 R864G/Q867E): as the sequence (Q14671 828-1176 Y1123W/Q1126E) above, with R37G, Q40E, W296Y, E299Q counted along it
In the next assay the target is PUM1 PUF domain R3-YYA (Homo sapiens, UniProt Q14671 828-1176, C935Y;R936Y;Q939A). The method, boiled down: as §1
PUM1 PUF domain R3-YYA, sequence (Q14671 828-1176 C935Y/R936Y/Q939A): as the sequence (Q14671 828-1176 Y1123W/Q1126E) above, with C108Y, R109Y, Q112A, W296Y, E299Q counted along it
The target in another assay is PUM1 PUF domain R3-RAQ (Homo sapiens, UniProt Q14671 828-1176, C935R;R936A). The essentials: as §1
PUM1 PUF domain R3-RAQ, sequence (Q14671 828-1176 C935R/R936A): as the sequence (Q14671 828-1176 Y1123W/Q1126E) above, with C108R, R109A, W296Y, E299Q counted along it
For another assay, the target named is PUM1 PUF domain R3-WAR (Homo sapiens, UniProt Q14671 828-1176, C935W;R936A;Q939R). The method, boiled down:
as §1

The target in a further assay is PUM1 PUF domain R3-LSN (Homo sapiens, UniProt Q14671 828-1176, C935L;R936S;Q939N). The essentials: as §1
PUM1 PUF domain R3-LSN, sequence (Q14671 828-1176 C935L/R936S/Q939N): as the sequence (Q14671 828-1176 Y1123W/Q1126E) above, with C108L, R109S, Q112N, W296Y, E299Q counted along it
In a further assay the target is PUM1 PUF domain R3-YCD (Homo sapiens, UniProt Q14671 828-1176, C935Y;R936C;Q939D). The method, boiled down: as §1
PUM1 PUF domain R3-YCD, sequence (Q14671 828-1176 C935Y/R936C/Q939D): as the sequence (Q14671 828-1176 Y1123W/Q1126E) above, with C108Y, R109C, Q112D, W296Y, E299Q counted along it
In a further assay the target is PUM1 PUF domain R5-RYI (Homo sapiens, UniProt Q14671 828-1176, C1007R;R1008Y;Q1011I). The essentials:
as §1

The next assay has as its target PUM1 PUF domain R5-RGT (Homo sapiens, UniProt Q14671 828-1176, C1007R;R1008G;Q1011T). The method, boiled down: as §1
The target of a further assay is PUM1 PUF domain R7-GND (Homo sapiens, UniProt Q14671 828-1176, S1079G;E1083D). The method, boiled down: as §1
PUM1 PUF domain R7-GND, sequence (Q14671 828-1176 S1079G/E1083D): as the sequence (Q14671 828-1176 Y1123W/Q1126E) above, with S252G, E256D, W296Y, E299Q counted along it

PUM1 PUF domain R5-GRK, sequence (Q14671 828-1176 C1007G/Q1011K): as the sequence (Q14671 828-1176 Y1123W/Q1126E) above, with C180G, Q184K, W296Y, E299Q counted along it
PUM1 PUF domain R7-RSL, sequence (Q14671 828-1176 S1079R/N1080S/E1083L): as the sequence (Q14671 828-1176 Y1123W/Q1126E) above, with S252R, N253S, E256L, W296Y, E299Q counted along it
PUM1 PUF domain R3-WAR, sequence (Q14671 828-1176 C935W/R936A/Q939R): as the sequence (Q14671 828-1176 Y1123W/Q1126E) above, with C108W, R109A, Q112R, W296Y, E299Q counted along it
PUM1 PUF domain R4-WGA, sequence (Q14671 828-1176 N971W/H972G/Q975A): as the sequence (Q14671 828-1176 Y1123W/Q1126E) above, with N144W, H145G, Q148A, W296Y, E299Q counted along it
PUM1 PUF domain R8-RFE, sequence (Q14671 828-1176 N1122R/Y1123F/Q1126E): as the sequence (Q14671 828-1176 Y1123W/Q1126E) above, with N295R, W296F counted along it
PUM1 PUF domain R4-KGY, sequence (Q14671 828-1176 N971K/H972G/Q975Y): as the sequence (Q14671 828-1176 Y1123W/Q1126E) above, with N144K, H145G, Q148Y, W296Y, E299Q counted along it
PUM1 PUF domain R5-RYI, sequence (Q14671 828-1176 C1007R/R1008Y/Q1011I): as the sequence (Q14671 828-1176 Y1123W/Q1126E) above, with C180R, R181Y, Q184I, W296Y, E299Q counted along it
PUM1 PUF domain R1-KTE, sequence (Q14671 828-1176 S863K/R864T/Q867E): as the sequence (Q14671 828-1176 Y1123W/Q1126E) above, with S36K, R37T, Q40E, W296Y, E299Q counted along it
PUM1 PUF domain R4-VRT, sequence (Q14671 828-1176 N971V/H972R/Q975T): as the sequence (Q14671 828-1176 Y1123W/Q1126E) above, with N144V, H145R, Q148T, W296Y, E299Q counted along it
PUM1 PUF domain R8-RYF, sequence (Q14671 828-1176 N1122R/Q1126F): as the sequence (Q14671 828-1176 Y1123W/Q1126E) above, with N295R, W296Y, E299F counted along it
PUM1 PUF domain R5-RGT, sequence (Q14671 828-1176 C1007R/R1008G/Q1011T): as the sequence (Q14671 828-1176 Y1123W/Q1126E) above, with C180R, R181G, Q184T, W296Y, E299Q counted along it

As for “GGCUAGAACUAGUGGAUCCCCCGGCGCCCGGCGGCUCGAGCCCGGGUAAGUGUAAAUAGUCUGCAUGCCGCCGGGCGCCAUGCCUGCAGGUCGACUCUAGAAAACAUG”, the binding signal with PUM1 PUF domain R4-KGY was 4.05 log2 enrichment (interaction score); with PUM1 PUF domain R5-GRK, 3.37 log2 enrichment (interaction score); with PUM1 PUF domain R4-WGA, 3.8 log2 enrichment (interaction score); with PUM1 PUF domain R8-RFE, 2.4 log2 enrichment (interaction score); with PUM1 PUF domain R8-NWE it was 2.9 log2 enrichment (interaction score); in the assay with PUM1 PUF domain R4-VRT, 4.25 log2 enrichment (interaction score). Moreover, the binding signal with PUM1 PUF domain R3-VRV was 3.29 log2 enrichment (interaction score).

For the sequence “GGCUAGAACUAGUGGAUCCCCCGGCGCCCGGCGGCUCGAGCCCGGGUAAGUGUACAUAGUCUGCAUGCCGCCGGGCGCCAUGCCUGCAGGUCGACUCUAGAAAACAUG”, the figures for the binding signal with PUM1 PUF domain R4-SQR and with PUM1 PUF domain R4-WGA were 3.07 log2 enrichment (interaction score) and 3.39 log2 enrichment (interaction score), respectively.

Take “GGCUAGAACUAGUGGAUCCCCCGGCGCCCGGCGGCUCGAGCCCGGGUAAGUGUGAAUAGUCUGCAUGCCGCCGGGCGCCAUGCCUGCAGGUCGACUCUAGAAAACAUG”: the binding signal in the assay with PUM1 PUF domain R5-GRK was 1.55 log2 enrichment (interaction score).

Regarding “GGCUAGAACUAGUGGAUCCCCCGGCGCCCGGCGGCUCGAGCCCGGGUAAGCGUAAAUAGUCUGCAUGCCGCCGGGCGCCAUGCCUGCAGGUCGACUCUAGAAAACAUG”, the results for the binding signal with PUM1 PUF domain R8-RYF, with PUM1 PUF domain R8-RFE and with PUM1 PUF domain R8-NWE were 4.88 log2 enrichment (interaction score), 3.87 log2 enrichment (interaction score) and 1.64 log2 enrichment (interaction score), respectively.

Consider “GGCUAGAACUAGUGGAUCCCCCGGCGCCCGGCGGCUCGAGCCCGGGUAAGUCUAAAUAGUCUGCAUGCCGCCGGGCGCCAUGCCUGCAGGUCGACUCUAGAAAACAUG”, for which the binding signal with PUM1 PUF domain R7-RSL was 2.11 log2 enrichment (interaction score).

In the case of “GGCUAGAACUAGUGGAUCCCCCGGCGCCCGGCGGCUCGAGCCCGGGUAAGUGUAAAUCGUCUGCAUGCCGCCGGGCGCCAUGCCUGCAGGUCGACUCUAGAAAACAUG”, the binding signal in the assay with PUM1 PUF domain R1-KTE is 4.3 log2 enrichment (interaction score); with PUM1 PUF domain R1-SGE it was 1.55 log2 enrichment (interaction score).

Turning to “GGCUAGAACUAGUGGAUCCCCCGGCGCCCGGCGGCUCGAGCCCGGGUAAGUGUAAUUAGUCUGCAUGCCGCCGGGCGCCAUGCCUGCAGGUCGACUCUAGAAAACAUG”, the binding signal is 3.25 log2 enrichment (interaction score) in the assay with PUM1 PUF domain R3-YYA, 3.8 log2 enrichment (interaction score) with PUM1 PUF domain R3-RAQ, 2.65 log2 enrichment (interaction score) in the assay with PUM1 PUF domain R3-WAR and 2.89 log2 enrichment (interaction score) with PUM1 PUF domain R3-LSN.

For “GGCUAGAACUAGUGGAUCCCCCGGCGCCCGGCGGCUCGAGCCCGGGUAAGUGUAAGUAGUCUGCAUGCCGCCGGGCGCCAUGCCUGCAGGUCGACUCUAGAAAACAUG”, the binding signal was 2.85 log2 enrichment (interaction score) in the assay with PUM1 PUF domain R3-WAR, 3.96 log2 enrichment (interaction score) in the assay with PUM1 PUF domain R3-YCD and 4.28 log2 enrichment (interaction score) in the assay with PUM1 PUF domain R3-LSN.

“GGCUAGAACUAGUGGAUCCCCCGGCGCCCGGCGGCUCGAGCCCGGGUAAGUGUCAAUAGUCUGCAUGCCGCCGGGCGCCAUGCCUGCAGGUCGACUCUAGAAAACAUG”: the binding signal was 3.71 log2 enrichment (interaction score) with PUM1 PUF domain R5-RYI, 2.77 log2 enrichment (interaction score) with PUM1 PUF domain R5-GRK and 5.24 log2 enrichment (interaction score) with PUM1 PUF domain R5-RGT.

Take “GGCUAGAACUAGUGGAUCCCCCGGCGCCCGGCGGCUCGAGCCCGGGUAAGUGUUAAUAGUCUGCAUGCCGCCGGGCGCCAUGCCUGCAGGUCGACUCUAGAAAACAUG”: in the assay with PUM1 PUF domain R5-GRK, the binding signal is 4.85 log2 enrichment (interaction score).

Take “GGCUAGAACUAGUGGAUCCCCCGGCGCCCGGCGGCUCGAGCCCGGGUAAGUGUAAAUUGUCUGCAUGCCGCCGGGCGCCAUGCCUGCAGGUCGACUCUAGAAAACAUG”: in the assay with PUM1 PUF domain R1-SGE, the binding signal is 3.87 log2 enrichment (interaction score).

For the sequence “GGCUAGAACUAGUGGAUCCCCCGGCGCCCGGCGGCUCGAGCCCGGGUAAGUGUAAAUGGUCUGCAUGCCGCCGGGCGCCAUGCCUGCAGGUCGACUCUAGAAAACAUG”, the binding signal in the assay with PUM1 PUF domain R1-SGE is 5.2 log2 enrichment (interaction score).

Consider “GGCUAGAACUAGUGGAUCCCCCGGCGCCCGGCGGCUCGAGCCCGGGUAAGUUUAAAUAGUCUGCAUGCCGCCGGGCGCCAUGCCUGCAGGUCGACUCUAGAAAACAUG”, for which the values for the binding signal with PUM1 PUF domain R7-GND and in the assay with PUM1 PUF domain R7-RSL were 3.28 log2 enrichment (interaction score) and 3.53 log2 enrichment (interaction score), respectively.
